Test results taken from PubChem BioAssay (NCATS).
Results filed as inconclusive are left out. Activity calls are given as the source filed them. The call rests on the fitted dose curve; in most records, active means well fitted inhibition curve with a large enough effect; inconclusive means small, poorly fitted or top-dose-only effect; inactive means flat fitted curve, though single readings scatter.

The compounds below were run against Calcium and integrin-binding protein 1 (Homo sapiens) (UniProt Q99828) (assay: Primary qHTS for Identification of Calcium Integrin Binding Protein 1 (CIB1) Competitor (AID 1508620; further: top concentration of the series differs between compounds)). Settings: CIB1-GST / FITC-alphaIIb peptide fluorescence polarization; series mostly up to 114 µM; activity change, negative = inhibition: at the top concentration.
Chain of Calcium and integrin-binding protein 1 (Homo sapiens) (Q99828 whole entry, looked up): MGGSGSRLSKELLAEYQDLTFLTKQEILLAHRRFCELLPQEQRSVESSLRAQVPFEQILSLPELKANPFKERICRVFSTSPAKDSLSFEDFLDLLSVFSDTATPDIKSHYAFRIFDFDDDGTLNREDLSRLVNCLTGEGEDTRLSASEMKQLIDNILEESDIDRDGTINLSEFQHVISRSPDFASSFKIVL
Method in brief: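 Fluorescence polarization competition: GST-tagged CIB1 (1 uM final) preincubated with compound 15 min at room temperature, then FITC-labelled alphaIIb peptide (100 nM final) added. After 15 min at room temperature, polarization read at Ex 480/Em 540.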
On the % scale 0 is the no-effect control and ±100 the full control effect.

SMILES | activity change, negative = inhibition
CCOC(=O)c1c(CNCc2ccccc2F)c2sc(C)cc2n1C | 1.92% (inactive)
O=C(Nc1ccccn1)c1sc2ccccc2c1Cl | 2.81% (inactive)
COc1cccc(-c2nnc3n2N=C(c2ccccc2OC)CS3)c1 | -1.11% (inactive)
CN(C)S(=O)(=O)c1ccc(-c2nc(NCc3ccc(-c4ccnc(C(F)(F)F)c4)cc3)c3ccccc3n2)cc1 | 12.4% (inactive)
CN1C(=O)Cc2cc([S+](=O)([O-])N3CCN([S+](=O)([O-])c4c(F)cccc4F)CC3)ccc21 | -7% (inactive)
COc1cc(OC)cc(C2=Nn3c(nnc3-c3cccc(OC)c3)SC2)c1 | -0.411% (inactive)
NCCCNc1ncnc2ccc(-c3ccc4c(c3)OCO4)cc12 | 5.05% (inactive)
CC(=O)c1ccc(N2CCN(S(=O)(=O)c3ccc(N4CCCC4=O)cc3)CC2)cc1 | 4.06% (inactive)
CC(C)(C)CNc1ncnc2ccc(-c3ccc(C(=O)O)o3)cc12 | -12.2% (inactive)
O=C1CCCC2=C1C(c1[nH]ncc1Cl)N=C(Nc1ccn[nH]1)N2 (configuration not stated) | -3.46% (inactive)
Cc1cn([C@H]2C[C@H](N[S+](=O)([O-])Cc3ccc(Cl)cc3)[C@@H](CO)O2)c(=O)[nH]c1=O | 6.59% (inactive)
Cc1ccc(NS(=O)(=O)c2ccc3c(c2)n(C)c(=O)n3C)cc1C | -2.61% (inactive)
COc1ccc(/C=C(\C)C2Nc3cccc4cccc(c34)N2)cc1 | -19% (inactive)
O=C(Nc1ccc(-c2nc3ccccc3[nH]2)cc1)c1ccc(Oc2ccccc2)cc1 | 8.91% (inactive)
CCCCN(C)C(=O)Cn1nc(-c2ccccc2C)ccc1=O | 7.38% (inactive)
Cc1ccccc1CSc1nc2ncc(Br)cc2[nH]1 | 2.73% (inactive)
CCc1cccc(Nc2nn3c(=O)c4ccccc4nc3s2)c1 | 2.87% (inactive)
